# Source: the supplement of paper PMC11732987, “Enantioselective OTUD7B fragment discovery through chemoproteomics screening and high-throughput optimisation” (Communications Chemistry, 2025)
# Values without a mark were called inactive.
# What was measured:
# Test in all cases: log2 ratio of Biotin-Ahx-Ub-VS probe labelling (fragment/DMSO); higher = less target engagement (more negative = stronger competition), active = hit call of the paper (q ≤ 0.05, log2 ratio ≤ -1)
# Details in all cases: compound concentration: 200 uM; treatment time: 3 h
# ALG13 = molecular target: T1, ALG13 (UniProt Q9NP73)
# T1 sequence (whole entry): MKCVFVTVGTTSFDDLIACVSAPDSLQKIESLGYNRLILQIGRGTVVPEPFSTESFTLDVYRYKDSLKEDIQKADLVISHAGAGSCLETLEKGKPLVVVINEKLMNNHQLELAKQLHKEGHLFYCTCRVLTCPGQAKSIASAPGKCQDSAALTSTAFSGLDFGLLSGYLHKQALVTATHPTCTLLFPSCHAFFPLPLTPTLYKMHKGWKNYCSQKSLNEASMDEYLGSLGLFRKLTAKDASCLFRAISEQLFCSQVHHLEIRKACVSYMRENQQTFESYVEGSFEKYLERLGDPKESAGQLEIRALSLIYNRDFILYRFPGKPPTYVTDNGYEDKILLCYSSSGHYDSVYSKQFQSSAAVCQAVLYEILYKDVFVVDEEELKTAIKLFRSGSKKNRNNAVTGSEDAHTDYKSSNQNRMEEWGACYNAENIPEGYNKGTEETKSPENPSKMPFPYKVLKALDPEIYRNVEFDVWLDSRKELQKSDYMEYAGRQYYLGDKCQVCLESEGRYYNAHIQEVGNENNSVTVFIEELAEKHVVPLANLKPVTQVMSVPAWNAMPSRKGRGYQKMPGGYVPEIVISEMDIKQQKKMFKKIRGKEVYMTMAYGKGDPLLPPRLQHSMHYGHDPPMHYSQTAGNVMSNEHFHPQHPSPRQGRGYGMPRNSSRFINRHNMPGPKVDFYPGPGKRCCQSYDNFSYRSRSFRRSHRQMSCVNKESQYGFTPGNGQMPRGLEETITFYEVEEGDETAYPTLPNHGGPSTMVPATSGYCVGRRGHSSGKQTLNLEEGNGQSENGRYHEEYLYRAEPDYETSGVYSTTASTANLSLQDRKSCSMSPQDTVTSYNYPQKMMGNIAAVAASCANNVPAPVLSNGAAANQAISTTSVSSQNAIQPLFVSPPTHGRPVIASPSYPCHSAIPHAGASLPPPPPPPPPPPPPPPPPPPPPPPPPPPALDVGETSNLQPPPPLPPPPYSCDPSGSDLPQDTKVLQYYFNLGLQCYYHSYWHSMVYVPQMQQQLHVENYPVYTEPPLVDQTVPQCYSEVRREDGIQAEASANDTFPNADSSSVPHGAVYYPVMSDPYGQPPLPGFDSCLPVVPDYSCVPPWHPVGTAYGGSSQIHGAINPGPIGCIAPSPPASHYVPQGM
# Summary of the method: (§1)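 Fragment (200 µM) or vehicle was incubated for 3 h with triplicate HEK293T lysate samples of 495 µg, which were then treated with Biotin-Ahx-Ub-VS at 0.5 µM final for 1 h. Labelled DUBs were enriched on NeutrAvidin, digested with LysC and trypsin, and analysed by diaPASEF LC-MS/MS. Values are average log2 fragment/vehicle ratios from an unpaired t-test on global-median-normalised Spectronaut label-free quantities, using proteins with ≥2 unique peptides.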
# ATXN3 = ATXN3 (UniProt P54252)
# Sequence of ATXN3 (P54252 whole entry): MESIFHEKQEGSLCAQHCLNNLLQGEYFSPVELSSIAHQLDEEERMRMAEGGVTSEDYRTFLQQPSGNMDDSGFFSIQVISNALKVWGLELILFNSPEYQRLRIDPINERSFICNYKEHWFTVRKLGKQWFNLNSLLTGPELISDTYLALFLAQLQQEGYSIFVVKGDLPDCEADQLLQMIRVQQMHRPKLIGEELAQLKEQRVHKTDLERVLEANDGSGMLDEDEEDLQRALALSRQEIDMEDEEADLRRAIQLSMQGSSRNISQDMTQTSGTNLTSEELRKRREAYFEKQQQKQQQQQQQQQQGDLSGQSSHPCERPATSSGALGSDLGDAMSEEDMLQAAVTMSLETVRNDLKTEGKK
# Summary of the method: as §1
# BAP1 = molecular target: T2, BAP1 (UniProt Q92560)
# T2 sequence (whole entry): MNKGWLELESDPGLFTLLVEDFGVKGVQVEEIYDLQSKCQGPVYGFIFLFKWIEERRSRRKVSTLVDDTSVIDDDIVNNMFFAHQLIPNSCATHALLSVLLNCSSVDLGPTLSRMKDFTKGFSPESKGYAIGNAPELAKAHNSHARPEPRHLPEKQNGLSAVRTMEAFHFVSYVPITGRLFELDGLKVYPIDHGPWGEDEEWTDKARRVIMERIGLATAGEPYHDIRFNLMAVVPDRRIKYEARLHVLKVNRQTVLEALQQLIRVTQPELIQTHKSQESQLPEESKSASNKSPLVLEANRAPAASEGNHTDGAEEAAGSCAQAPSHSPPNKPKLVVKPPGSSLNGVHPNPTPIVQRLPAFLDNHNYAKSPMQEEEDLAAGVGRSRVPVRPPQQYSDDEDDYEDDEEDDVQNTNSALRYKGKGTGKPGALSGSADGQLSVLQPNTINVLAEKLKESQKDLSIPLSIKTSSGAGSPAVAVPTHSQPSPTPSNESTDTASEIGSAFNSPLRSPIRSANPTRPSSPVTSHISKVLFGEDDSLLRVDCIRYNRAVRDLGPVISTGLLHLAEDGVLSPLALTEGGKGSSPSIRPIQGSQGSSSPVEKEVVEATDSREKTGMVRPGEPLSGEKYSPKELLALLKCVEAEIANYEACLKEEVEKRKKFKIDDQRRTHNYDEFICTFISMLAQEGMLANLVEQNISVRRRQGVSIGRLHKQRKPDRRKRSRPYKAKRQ
# Summary of the method: as §1
# EIF3F = EIF3F (UniProt O00303)
# Sequence of EIF3F (O00303 whole entry): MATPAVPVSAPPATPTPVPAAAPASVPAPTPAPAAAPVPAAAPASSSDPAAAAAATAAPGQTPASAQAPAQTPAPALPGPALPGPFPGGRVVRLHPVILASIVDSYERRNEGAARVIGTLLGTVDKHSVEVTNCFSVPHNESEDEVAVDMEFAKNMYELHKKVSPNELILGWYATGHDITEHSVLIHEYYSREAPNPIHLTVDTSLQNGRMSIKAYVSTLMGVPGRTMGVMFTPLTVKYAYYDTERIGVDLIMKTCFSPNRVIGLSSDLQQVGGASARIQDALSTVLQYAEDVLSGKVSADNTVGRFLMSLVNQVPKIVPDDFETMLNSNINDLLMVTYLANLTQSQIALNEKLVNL
# Summary of the method: as §1
# EIF3H = EIF3H (UniProt O15372)
# Sequence of EIF3H (O15372 whole entry): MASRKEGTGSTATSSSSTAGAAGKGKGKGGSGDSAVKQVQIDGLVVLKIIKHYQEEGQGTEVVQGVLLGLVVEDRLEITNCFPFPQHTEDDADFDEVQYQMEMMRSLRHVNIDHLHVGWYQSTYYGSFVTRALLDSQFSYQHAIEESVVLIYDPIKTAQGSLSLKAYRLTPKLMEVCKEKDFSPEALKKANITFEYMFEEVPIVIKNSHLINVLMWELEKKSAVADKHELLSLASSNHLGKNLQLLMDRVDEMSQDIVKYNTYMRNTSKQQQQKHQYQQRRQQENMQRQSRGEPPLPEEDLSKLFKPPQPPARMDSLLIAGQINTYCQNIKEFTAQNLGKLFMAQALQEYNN
# Summary of the method: as §1
# FAM105A = molecular target: T3, FAM105A (UniProt Q9NUU6)
# T3 sequence (whole entry): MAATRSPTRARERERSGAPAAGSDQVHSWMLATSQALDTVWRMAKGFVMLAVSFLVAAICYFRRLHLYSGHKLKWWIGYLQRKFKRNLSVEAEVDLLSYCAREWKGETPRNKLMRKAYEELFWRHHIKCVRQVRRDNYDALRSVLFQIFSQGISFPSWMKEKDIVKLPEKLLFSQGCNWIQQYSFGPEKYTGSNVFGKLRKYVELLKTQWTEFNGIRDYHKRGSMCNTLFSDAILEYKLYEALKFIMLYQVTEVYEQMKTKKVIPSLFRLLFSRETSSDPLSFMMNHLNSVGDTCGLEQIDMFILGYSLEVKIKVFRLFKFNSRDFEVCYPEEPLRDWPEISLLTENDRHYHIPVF
# Summary of the method: as §1
# OTUB1 = OTUB1 (UniProt Q96FW1)
# Sequence of OTUB1 (Q96FW1 whole entry): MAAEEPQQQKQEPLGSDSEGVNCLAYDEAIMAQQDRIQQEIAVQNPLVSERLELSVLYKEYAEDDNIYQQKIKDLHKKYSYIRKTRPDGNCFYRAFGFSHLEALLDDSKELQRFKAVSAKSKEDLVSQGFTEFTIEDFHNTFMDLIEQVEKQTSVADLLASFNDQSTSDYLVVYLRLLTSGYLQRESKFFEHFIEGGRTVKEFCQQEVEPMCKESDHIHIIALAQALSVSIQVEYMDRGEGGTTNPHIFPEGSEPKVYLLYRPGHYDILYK
# Summary of the method: as §1
# OTUD4 = molecular target: T4, OTUD4 (UniProt Q01804)
# T4 sequence (whole entry): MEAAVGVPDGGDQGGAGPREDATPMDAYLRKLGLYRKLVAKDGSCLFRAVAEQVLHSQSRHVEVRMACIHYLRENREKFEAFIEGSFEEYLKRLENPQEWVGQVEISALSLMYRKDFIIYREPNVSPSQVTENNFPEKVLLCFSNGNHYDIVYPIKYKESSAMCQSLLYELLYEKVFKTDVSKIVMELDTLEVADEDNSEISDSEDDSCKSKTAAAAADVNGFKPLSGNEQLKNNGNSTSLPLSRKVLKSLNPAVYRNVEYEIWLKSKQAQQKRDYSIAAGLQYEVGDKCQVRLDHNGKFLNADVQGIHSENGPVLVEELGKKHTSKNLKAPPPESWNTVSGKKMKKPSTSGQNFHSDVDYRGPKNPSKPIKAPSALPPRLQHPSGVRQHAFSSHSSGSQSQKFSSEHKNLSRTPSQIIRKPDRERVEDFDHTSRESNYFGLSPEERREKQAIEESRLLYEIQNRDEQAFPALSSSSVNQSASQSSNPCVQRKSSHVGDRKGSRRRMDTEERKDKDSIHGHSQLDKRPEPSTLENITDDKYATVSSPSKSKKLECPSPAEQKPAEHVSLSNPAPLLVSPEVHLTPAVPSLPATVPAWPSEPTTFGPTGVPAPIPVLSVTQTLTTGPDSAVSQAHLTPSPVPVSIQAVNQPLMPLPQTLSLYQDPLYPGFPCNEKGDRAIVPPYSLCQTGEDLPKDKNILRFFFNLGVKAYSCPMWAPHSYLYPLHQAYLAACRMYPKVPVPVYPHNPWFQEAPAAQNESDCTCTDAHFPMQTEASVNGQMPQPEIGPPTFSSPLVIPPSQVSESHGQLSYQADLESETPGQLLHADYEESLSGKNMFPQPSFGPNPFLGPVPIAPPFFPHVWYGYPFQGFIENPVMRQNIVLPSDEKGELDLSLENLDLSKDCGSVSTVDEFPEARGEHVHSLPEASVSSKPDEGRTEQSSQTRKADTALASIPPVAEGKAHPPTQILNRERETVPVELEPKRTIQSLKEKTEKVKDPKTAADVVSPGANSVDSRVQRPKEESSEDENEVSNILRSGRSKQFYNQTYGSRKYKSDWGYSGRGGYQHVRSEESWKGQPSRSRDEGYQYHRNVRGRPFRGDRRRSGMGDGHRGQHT
# Summary of the method: as §1
# OTUD5 = molecular target: T5, OTUD5 (UniProt Q96G74)
# T5 sequence (whole entry): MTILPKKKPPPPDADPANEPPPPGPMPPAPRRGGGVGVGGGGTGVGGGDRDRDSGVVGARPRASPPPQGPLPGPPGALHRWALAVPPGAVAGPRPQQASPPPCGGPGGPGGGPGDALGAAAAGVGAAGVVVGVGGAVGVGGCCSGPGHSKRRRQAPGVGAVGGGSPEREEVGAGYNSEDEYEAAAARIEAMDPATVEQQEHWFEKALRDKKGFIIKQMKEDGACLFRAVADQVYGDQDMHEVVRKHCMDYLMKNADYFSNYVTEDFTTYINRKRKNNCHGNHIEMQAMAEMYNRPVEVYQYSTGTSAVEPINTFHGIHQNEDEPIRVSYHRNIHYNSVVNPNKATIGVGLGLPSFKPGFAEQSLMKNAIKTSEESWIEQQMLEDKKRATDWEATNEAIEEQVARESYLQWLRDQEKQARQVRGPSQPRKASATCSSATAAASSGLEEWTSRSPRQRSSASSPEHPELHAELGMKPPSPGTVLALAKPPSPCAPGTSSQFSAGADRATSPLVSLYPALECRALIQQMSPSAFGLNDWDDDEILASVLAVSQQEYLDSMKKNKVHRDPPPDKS
# Summary of the method: as §1
smiles,measurement,setting,value
Cc1ccc(CC(CO)CNC(=O)CCl)cc1 (centres undefined),log2 ratio of Biotin-Ahx-Ub-VS probe labelling,ALG13,-0.289
same,log2 ratio of Biotin-Ahx-Ub-VS probe labelling,ATXN3,-0.385
same,log2 ratio of Biotin-Ahx-Ub-VS probe labelling,BAP1,-3.74 (active)
same,log2 ratio of Biotin-Ahx-Ub-VS probe labelling,EIF3F,0.0794
same,log2 ratio of Biotin-Ahx-Ub-VS probe labelling,EIF3H,0.139
same,log2 ratio of Biotin-Ahx-Ub-VS probe labelling,FAM105A,0.442
same,log2 ratio of Biotin-Ahx-Ub-VS probe labelling,OTUB1,-0.0508
same,log2 ratio of Biotin-Ahx-Ub-VS probe labelling,OTUD4,-0.858
same,log2 ratio of Biotin-Ahx-Ub-VS probe labelling,OTUD5,-0.455
